Composite z-score data for 36 molecules are collected here from PubChem BioAssay.

This assay deals with Follistatin (Homo sapiens) (UniProt P19883). Briefly: follistatin binders on small-molecule microarrays, primary screen, biochemical, small-molecule microarray, 635/667 nm fluorescence (AID 1132). As to conditions: FST binding, 635 nm fluorescence, higher = more signal.
Chain of Follistatin (Homo sapiens) (P19883 whole entry, looked up): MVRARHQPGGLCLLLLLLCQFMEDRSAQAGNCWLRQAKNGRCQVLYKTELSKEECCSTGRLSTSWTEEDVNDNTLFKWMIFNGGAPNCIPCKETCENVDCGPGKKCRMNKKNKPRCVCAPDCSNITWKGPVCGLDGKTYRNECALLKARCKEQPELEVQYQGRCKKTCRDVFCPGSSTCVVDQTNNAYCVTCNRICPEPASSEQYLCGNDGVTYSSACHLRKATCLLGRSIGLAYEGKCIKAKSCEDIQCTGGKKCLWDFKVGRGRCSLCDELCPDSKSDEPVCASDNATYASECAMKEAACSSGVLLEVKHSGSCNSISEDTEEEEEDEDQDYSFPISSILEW
Take `CC(CCN1CCCc2nc(C)c(C)cc21)=NOC(C)CN1CCCCc2nc(C)c(C)cc21` (stereo unspecified): the composite z-score was 1.27.
In turn, `CCN1C(=O)[C@@H]2[C@H]3C(=CC[C@@H]2C1=O)C1(OCCCO1)[C@H]1O[C@H]1[C@H]3O` displayed a composite z-score of 1.12.
As for `Cc1ccc(S(=O)(=O)N[C@@H]2COC(=O)[C@@H](C)COC(=O)CC=C[C@H]2C)cc1`, the figure is 0.516.
As for `COC(=O)C1=C(C)N(Cc2ccccc2)[C@]23O[C@](C(=O)OC)(C(=O)N2[C@@H]1c1ccccc1)C(C(=O)OC)=C3C(=O)OC`, the figure is 0.732; as for `CC(C)CON=C1C[C@@H](O)[C@@H](O)[C@@H]2[C@@H]3C(=O)N(c4ccc(F)cc4F)C(=O)[C@@H]3CC[C@H]12`, 0.714; as for `CCOC(=O)CCN1C(=O)[C@H]2[C@H]3[C@H](O)[C@H](O)CC(=NOCC(C)C)[C@H]3CC[C@H]2C1=O`, -0.143.
As for `CC(C)=CCCC(C)=CCON=C1C[C@@H](O)[C@@H](O)[C@@H]2[C@@H]3C(=O)N(C(C)(C)C)C(=O)[C@@H]3CC[C@H]12`, the composite z-score is 0.329.
In turn, `C[C@H]1CC[C@H]2C(=O)O[C@H](COc3ccc(C(C)(C)C)cc3)CN2[C@@H]1c1ccc(Br)cc1` showed a composite z-score of 0.0469.
Next, `COC(=O)CC=C[C@@H](C)[C@@H](C=NO[C@@H]1O[C@H](COC(C)=O)[C@@H](OC(C)=O)[C@H](OC(C)=O)[C@H]1OC(C)=O)NS(=O)(=O)c1ccc(C)cc1`: 0.484; `CCOC(=O)[C@H](CC(C)C)NC(=O)CCC1CC(OC(=O)NCc2cccc3ccccc23)CC2(CCCC(COC(=O)NCc3ccncc3)O2)O1` (stereo partly specified): 0.768; `CC(CCN1CCCc2nc(C)c(C)cc21)=NO[C@@H](C)c1cc(-c2c(C)cc(C)cc2C)no1`: 0.427.
As for `O=C1[C@H]2[C@H]3[C@H](O)[C@H](O)CC(=NO[C@@H]4O[C@H](CO)[C@@H](O)[C@H](O)[C@H]4O)[C@H]3CC[C@H]2C(=O)N1c1cccc(Oc2ccccc2)c1`, the figure is 0.423; as for `CCOC(=O)NN=C1C[C@@H](O)[C@@H](O)[C@@H]2[C@@H]3C(=O)N(c4ccc(F)cc4F)C(=O)[C@@H]3CC[C@@H]12`, 0.519; as for `C[C@H]1CC[C@H]2C(=O)OC(CO)CN2[C@@H]1c1ccc(Br)cc1` (stereo partly specified), 0.124.
As for `Cn1c(=O)n2n(c1=O)[C@H]1[C@H](O)[C@@H]3O[C@@H]3C(=NOCc3ccccc3)[C@H]1CC2`, the figure is -0.104; as for `O=c1n(-c2ccccc2)c(=O)n2n1CC[C@@H]1C(=NOCc3ccccc3)[C@H]3O[C@H]3[C@@H](O)[C@@H]12`, 0.265.
On to `C[C@@H]1CC[C@H]2C(=O)O[C@@H](Cc3ccccc3)CN2[C@H]1c1ccc(Br)cc1`, for which the composite z-score came to 0.397.
As for `CO[C@H]1COC(=O)[C@@H](C)COC(=O)[C@H](C)NC(=O)CC=C[C@H]1C`, the figure is 1.31.
The molecule `CO[C@H]1COC(=O)CC=C[C@H](C)[C@@H](OC)COC(=O)[C@@H](C)COC(=O)CC=C[C@@H]1C` came in with a composite z-score of 1.5.
Next, `COC(=O)CC=C[C@@H](C)[C@@H](C=NOCC[C@@H]1C=C[C@H](OC(C)=O)[C@@H](COC(C)=O)O1)NS(=O)(=O)c1ccc(C)cc1`: 0.273.
As for `CCOC(=O)CCN1C(=O)[C@H]2[C@H]3[C@H](O)[C@H](O)CC(=NNC(=O)OCc4ccccc4)[C@@H]3CC[C@H]2C1=O`, the figure is 0.937; as for `CC(C)=CCCC(C)=CCON=C1C[C@@H](O)[C@@H](O)[C@@H]2[C@@H]3C(=O)N(Cc4ccccc4)C(=O)[C@@H]3CC[C@@H]12`, 1.07.
As for `C[C@@H](ON=C1[C@H]2CCn3c(=O)n(-c4ccccc4)c(=O)n3[C@H]2[C@H](O)[C@@H]2O[C@H]12)c1cn([C@@H]2COC[C@H]2O)nn1`, the figure is 0.414.
The molecule `COc1cc(O)c(C(=O)C=Cc2ccc3c(c2)OCO3)c(OC)c1` gave a composite z-score of 0.4.
Next, `COC(=O)CC=C[C@@H](C)[C@@H](C=NO[C@H](C)c1cn([C@H](CO)Cc2ccccc2)nn1)NS(=O)(=O)c1ccc(C)cc1`: 0.268.
Next, `COc1ccc(O[C@H]2C=C[C@@H](c3ccccc3)O[C@@H]2COC(=O)CCC(C)=NO[C@@H]2O[C@H](COC(C)=O)[C@@H](OC(C)=O)[C@H](OC(C)=O)[C@H]2OC(C)=O)cc1`: 0.293.
As for `CCOC(=O)NN=C1C[C@@H](O)[C@@H](O)[C@@H]2[C@@H]3C(=O)N(Cc4ccc5c(c4)OCO5)C(=O)[C@@H]3CC[C@H]12`, the figure is -0.176.
`CCOC(=O)[C@H](CC(C)C)NC(=O)CCC1CC(OC(=O)NCc2cccc3ccccc23)CC2(CCCC(COC(=O)NCCC(C)C)O2)O1` (stereo partly specified) registered a composite z-score of 0.364.
As for `CC(C)=CCCC(C)=CCON=C1C[C@@H](O)[C@@H](O)[C@@H]2[C@@H]3C(=O)N(C[C@@H]4CCCO4)C(=O)[C@@H]3CC[C@H]12`, the figure is 1.13.
Next, `CC=CC1=C(CO)C(=O)[C@@H]2O[C@@H]2C1=O`: 1.44.
For the molecule `CO[C@H]1COC(=O)CCC[C@@H](C)[C@H](OC)COC(=O)[C@@H](C)NC(=O)CC=C[C@@H]1C`, the composite z-score stood at 1.12.
As for `COc1ccc(O[C@H]2C=C[C@@H](c3ccccc3)O[C@@H]2COC(=O)CCC(C)=NOC[C@@H](O)[C@H]2O[C@@H]3OC(C)(C)O[C@@H]3[C@H]2O)cc1`, the figure is 0.697; as for `O=C(NN=C1C[C@@H](O)[C@@H](O)[C@@H]2[C@@H]3C(=O)N(Cc4ccccc4)C(=O)[C@@H]3CC[C@@H]12)OCc1ccccc1`, 0.165; as for `CCOC(=O)[C@H](CC(C)C)NC(=O)CCC1CC(OC(=O)NCc2cccc3ccccc23)CC2(CCCC(COC(=O)NCCc3ccc(Cl)cc3)O2)O1` (stereo partly specified), 0.547.
Consider `CO[C@@H]1C=CCC(=O)N2CCC[C@H]2C(=O)OC[C@@H](C)C(=O)OC[C@H]1C`, for which the composite z-score was 1.34.
Next, `CC(C)CON=C1C[C@@H](O)[C@@H](O)[C@@H]2[C@@H]3C(=O)N(C4CCCCC4)C(=O)[C@@H]3CC[C@H]12`: 0.346.
